According to PubChem BioAssay AID651658 (Broad Institute, 2012):
Hit rate of the full screen: of about 340,000 compounds, about 5,100 (1.5%) were called active. Shown is part of a subset that was picked to be rich in actives. Values without a mark were called inactive.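 The calls were made as follows: active = mean Tm shift, scaled 0 neutral to 100 positive control, at about 1.3% or above, every replicate too (limit read from the data); inconclusive = no clear call, values can overlap the other calls; inactive = the rest.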

target: Fibroblast growth factor 22 (Homo sapiens) (UniProt Q9HCT0); experiment: binders of human FGF22 protein, primary screen, FGF22 synaptogenesis inhibitor project, biophysical, thermal shift, single point (AID 651658); details: recombinant FGF22 thermal shift, SYPRO orange fluorescence; at 9.99 µM; stronger effect = higher value; percent of sucrose octasulfate shift, DMSO zero
Sequence (Q9HCT0 whole entry, looked up): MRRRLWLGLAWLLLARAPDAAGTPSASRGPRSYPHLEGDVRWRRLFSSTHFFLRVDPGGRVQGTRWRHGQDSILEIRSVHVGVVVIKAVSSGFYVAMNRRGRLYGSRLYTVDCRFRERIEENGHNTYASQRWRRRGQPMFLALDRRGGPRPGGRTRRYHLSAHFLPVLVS

Row | SMILES | activity (Tm shift, normalised)
1 | O=C(C[C@H]1CC[C@H]2[C@@H](COC[C@H](O)CN2C(=O)c2ccccc2F)O1)NCc1ccccc1 | 0.053%
2 | CO[C@@H]1CN(C)C(=O)c2cc(NS(=O)(=O)c3cccc(F)c3)ccc2OC[C@@H](C)NC[C@@H]1C | -0.14%
3 | O=[N+]([O-])c1ccc(NCCCO)c(C(F)(F)F)c1 | 0.215%
4 | COc1ccc(S(=O)(=O)N(CC(=O)N/N=C/c2ccc(C(=O)O)cc2)Cc2ccccc2)cc1OC | -0.204%
5 | COc1ccc(CCN2C(=O)[C@@]3(Cc4ccccc42)c2ccccc2C(=O)N(Cc2ccccc2C(F)(F)F)[C@H]3c2ccc(CO)cc2)cc1 | -0.145%
6 | Cn1cncc1COC(=O)c1ccc(Cl)cc1 | 0.094%
7 | O=[N+]([O-])c1ccc2oc(-c3cccc(O)c3)nc2c1 | 43.2% (active)
8 | COc1ccc(NC(=O)N[C@H]2C=C[C@H](CC(=O)NCc3ccccn3)O[C@H]2CO)cc1 | 0.256%
9 | Cc1ccc(C(=O)NC(=S)Nc2ccc(N3CCOCC3)cc2)cc1 | -0.25%
10 | COc1ccc2c3c(n(C)c2c1)[C@@H](CO)N(C(=O)Nc1ccc(F)cc1)CC31CCN(C(=O)c2cccnc2)CC1 | -0.306%
11 | CNC[C@@H]1Oc2ccc(NC(=O)C3CCCCC3)cc2CC(=O)N([C@@H](C)CO)C[C@H]1C | 0.125%
12 | OC[C@H]1[C@H](c2ccc(-c3cccnc3)cc2)[C@H]2CN(Cc3ccccn3)CCCCN21 | 1.51% (active)
13 | CC(C)c1nc2sc3c(c2c(=O)n1N)CC(C)(C)OC3 | 42.9% (active)
14 | O=C(COC(=O)/C=C/c1ccc(Cl)cc1)NC1CCS(=O)(=O)C1 (stereo not drawn) | 0.02%
15 | OC[C@@H]1Nc2ccc(-c3ccc(F)cc3)cc2[C@@H]2[C@H]1CCN2Cc1ccc(F)cc1 | -0.323%
16 | C[C@@H]1CN([C@H](C)CO)C(=O)c2cc(NC(=O)CCCCCC(=O)Nc3ccccc3N)ccc2O[C@H]1CN(C)Cc1ccncc1 | -0.063%
17 | CCC(C)N(C(=O)CSc1nnnn1-c1ccccc1OC)C1CCS(=O)(=O)C1 (stereo not drawn) | -0.269%
18 | COc1ccccc1C(=O)Nc1ccccc1C(=O)Nc1ccccc1 | -0.098%
19 | COC(=O)C1=C(C(=O)OC)C(c2cc([N+](=O)[O-])ccc2O)c2sc(=O)[nH]c2S1 (stereo not drawn) | 43.5% (active)
20 | Cc1ccc(S(=O)(=O)N[C@H]2CCC[C@@H]2O)cc1 | -0.275%
21 | COc1ccc(CC2(CO)CCN(Cc3cnn(C)c3)CC2)cc1 | 0.198%
22 | CO[C@@H]1CN(C)C(=O)c2ccc(NC(=O)Nc3cc(Cl)cc(Cl)c3)cc2OC[C@H](C)NC[C@H]1C | -0.905%
23 | O=C(Nc1cccc2ccccc12)c1[nH]c(-c2ccccc2)c2c1C(=O)N(C1CC1)C2=O | -0.298%

Row | SMILES | activity (Tm shift, normalised)
24 | Cc1ccc(S(=O)(=O)Nc2ccc(F)c(S(=O)(=O)N3CCOCC3)c2)cc1 | 43.3% (active)
25 | Cc1cc(OCCCCOc2ccc(C#N)cc2)ccc1[N+](=O)[O-] | 0.385%
26 | O=C(COC(=O)c1ccc(O)cc1O)NNC(=O)c1cccs1 | 0.153%
27 | Cc1ccc(S(=O)(=O)Nc2nc(C)cc(-n3nc(C)cc3C)n2)cc1 | 0.134%
28 | O=C(Nc1ccccc1)c1ccccc1Br | -0.119%
29 | O=C(CN(CC1CCCO1)C(=O)CNS(=O)(=O)c1ccc(F)cc1)NCc1ccco1 (stereo not drawn) | 43.2% (active)
30 | O=C(CN1C(=O)NC2(CCCCCC2)C1=O)NC1CC1 | -0.266%
31 | O=C(OCC(=O)N1CCN(C(=O)c2ccco2)CC1)c1ccc(Cl)c(Cl)c1 | -0.203%
32 | COc1cccc(CN2CC3(CN(Cc4ccccn4)C3)c3c([nH]c4cc(OC)ccc34)[C@@H]2CO)c1 | 0.052%
33 | CC(=O)OC(COc1ccc(F)cc1)Cn1cnc2ccccc21 (stereo not drawn) | 43% (active)
34 | CC(=O)Nc1ccc(-c2csc(NC(=O)Nc3ccccc3)n2)cc1 | 44.8% (active)
35 | CCn1ccnc1CN(C)C(=O)c1ccc2nc(Cc3ccc(OC)cc3)oc2c1 | 1.62% (active)
36 | CCCNC(=O)Nc1ccc2c(c1)C(=O)N(C)[C@H]1CC[C@H](CC(=O)NCC3CCCCC3)O[C@@H]1CO2 | -0.32%
37 | O=C(Nc1ccccc1F)N1C[C@H]2[C@@H](c3ccccc31)[C@H](CO)N2C(=O)c1ccccn1 | -1.13%
38 | CN1c2ccc(C#Cc3cccnc3)cc2[C@H]2[C@H](CCN2S(=O)(=O)c2ccccc2)[C@@H]1CO | -0.293%
39 | CCOc1ccc(NC(=O)CSc2nc3c(c(=O)n2-c2ccccc2OC)SCC3)cc1 | -0.136%
40 | O=C(Cc1ccc(Cl)cc1)NC1CCS(=O)(=O)C1 (stereo not drawn) | -0.305%
41 | O=C(N[C@@H]1CC[C@@H](CC(=O)N2CCc3ccccc3C2)O[C@H]1CO)C1CCC1 | -0.096%
42 | C[C@@H]1CCCCO[C@H](CN(C)S(=O)(=O)c2ccc(Cl)cc2)[C@H](C)CN([C@@H](C)CO)C(=O)c2cc(NS(=O)(=O)c3cn(C)cn3)ccc2O1 | -0.295%
43 | CC(=O)N1[C@@H](CO)[C@@H](c2ccccc2)[C@@H]1CN(C)C(=O)CN1CCOCC1 | 0.044%
44 | COc1ccc(CN2CCNC(=O)C2CC(=O)N(C)Cc2ccccn2)cc1OC (stereo not drawn) | 0.398%
45 | COc1ccc(NC(=O)N(C)C[C@@H]2OCCCC[C@@H](C)Oc3ccc(NC(=O)C4CCCCC4)cc3C(=O)N([C@@H](C)CO)C[C@@H]2C)cc1 | -0.291%
46 | COc1ccccc1S(=O)(=O)N(C)C[C@H]1Oc2cc(C#CCC3CCCC3)ccc2S(=O)(=O)N([C@@H](C)CO)C[C@H]1C | 0.195%

Row | SMILES | activity (Tm shift, normalised)
47 | CCCN1C[C@@H](C)[C@@H](OC)CN(C)C(=O)c2ccc(NC(=O)Nc3cccc(F)c3)cc2OC[C@@H]1C | -0.405%
48 | CN1CCN(C(=O)C[C@H]2CC[C@H]3[C@@H](COC[C@H](O)CN3C(=O)c3ccc(F)cc3)O2)CC1 | 0.268%
49 | COc1ccccc1NC(=O)N1C[C@@H](O)COC[C@H]2O[C@@H](CC(=O)NCc3ccccc3)CC[C@@H]21 | -0.018%
50 | C[C@@H]1CN([C@H](C)CO)C(=O)c2cccc(NC(=O)c3nc4ccccc4s3)c2O[C@@H]1CN(C)C | 0.121%
51 | CCCC#Cc1ccc2c(c1)O[C@@H](CN(C)C(=O)c1cccnc1)[C@H](C)CN([C@H](C)CO)S2(=O)=O | -0.014%
52 | Cc1cc(=O)[nH]c(SCC(=O)Nc2ccc(Br)cc2)n1 | -0.265%
53 | CC1(C)CC(=O)C(C2c3ccccc3S(=O)(=O)c3ccccc32)C(=O)C1 | 42.9% (active)
54 | COc1ccc(C(=O)COC(=O)CNC(=O)c2cccs2)cc1Br | -0.191%
55 | COc1cccc(S(=O)(=O)N2CCC3(CC2)CN[C@H](CO)c2c3c3ccc(OC)cc3n2C)c1 | 0.197%
56 | C[C@@H]1CN([C@H](C)CO)C(=O)c2c(c3ccccc3n2C)-c2ccccc2CO[C@H]1CN(C)Cc1ccc(F)cc1 | 0.453%
57 | COc1ccccc1CNC(=O)COc1ccc(C)nc1[N+](=O)[O-] | 0.224%
58 | N#C[C@@H]1[C@H](c2ccccc2)[C@H](CO)N1C(=O)CN1CCOCC1 | 0.041%
59 | O=C(C[C@H]1C[C@@H]2c3cc(NC(=O)c4ccc5c(c4)OCO5)ccc3O[C@@H]2[C@@H](CO)O1)NCc1cccnc1 | -0.297%
60 | C/C=C/c1ccc(OCC(O)CN2CCCCCCC2)c(OC)c1 (stereo not drawn) | 0.015%
61 | CCC(=O)N1CC2(C1)[C@H](c1ccc(-c3ccc(C)cc3)cc1)[C@H](CO)N2S(C)(=O)=O | -0.095%
62 | S=C(Nc1ccc(Cl)cc1Cl)N1CCCC1 | -0.146%
63 | CCc1ccccc1NC(=O)CN(C)S(=O)(=O)c1ccc2c(c1)c(=O)n(C)c(=O)n2C | -0.036%
64 | Cc1cccc(-n2cnc(C(=O)NNC(=S)Nc3ccccc3)c2)n1 | 0.832%
65 | CN1C(=O)c2cc(NC(=O)c3cccc(F)c3)ccc2OC[C@@H]2O[C@H](CC(=O)N3CCc4ccccc4C3)CC[C@@H]21 | 1.53% (active)
66 | CCN(CC)C(=O)N(CC)Cc1ccccc1 | 43.4% (active)
67 | Cc1nnc(SC(C(=O)c2ccccc2)c2ccccc2)[nH]c1=O (stereo not drawn) | 0.339%
68 | Cc1noc(C)c1NC(=O)Nc1ccc2c(c1)C(=O)N([C@H](C)CO)C[C@@H](C)[C@@H](CN(C)S(=O)(=O)c1ccc(Cl)cc1)OCCCC[C@H](C)O2 | -0.533%
